Assay outcomes from PubChem.
TRHR PAM: allosteric enhancers of human TRH receptor; AID 493056; P34981; enhancement, % at 2 µM; TRHR cells, fluo-8 calcium fluorescence, EC20 TRH enhancement; actives 0.66% (n = 360,000); in the data active = enhancement above about 30%; also: 0% is about no effect
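Enhancer read-out: after compound pinning and an initial kinetic agonist-mode read, an EC20 of TRH (10 nM final) was injected and fluo-8 calcium signal (Ex 480/Em 530) followed at 1 s/cycle for 100 cycles in TRHR-expressing cells.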
D1 PAM: human D1 dopamine receptor positive modulation. HEK293 TREx D1 cells, calcium flux, dopamine EC20 potentiation. potentiation, % at 10 µM. P21728. actives 0.036% (n = 360,000); in the data active = potentiation above about 30%; also: 0% is about no effect
Target sequence (P21728 whole entry, looked up): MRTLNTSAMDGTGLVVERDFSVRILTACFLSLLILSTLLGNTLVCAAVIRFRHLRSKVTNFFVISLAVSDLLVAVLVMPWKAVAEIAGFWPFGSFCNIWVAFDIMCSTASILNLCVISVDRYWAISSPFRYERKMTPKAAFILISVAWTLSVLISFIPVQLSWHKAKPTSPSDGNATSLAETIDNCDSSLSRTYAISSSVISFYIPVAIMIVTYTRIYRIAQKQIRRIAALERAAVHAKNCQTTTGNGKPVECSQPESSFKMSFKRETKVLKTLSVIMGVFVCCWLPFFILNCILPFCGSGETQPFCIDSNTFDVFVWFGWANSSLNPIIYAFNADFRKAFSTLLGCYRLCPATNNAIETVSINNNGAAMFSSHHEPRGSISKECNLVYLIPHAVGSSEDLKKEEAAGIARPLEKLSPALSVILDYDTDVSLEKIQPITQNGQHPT
D1 ag: agonists of human D1 dopamine receptor; P21728; HEK293 T-REx D1 cells, calcium flux, agonist mode; activation, % at 2 µM; actives 1% (n = 360,000); AID 504660; also: 0% is about no effect
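Tetracycline-induced HEK293 TREx D1 cells, force-coupled to calcium signalling, were dye-loaded with a no-wash calcium kit. Compound was pin-added after a 10 s baseline. Fluorescence was read kinetically at 1 cycle/s for 180 s, with calcium rises flagged as agonism.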
TRHR ag: agonists of human TRH receptor. P34981. TRHR cells, calcium flux fluo-8, FDSS agonist mode. activation, % at 2 µM. actives 0.18% (n = 360,000); also: 0% is about no effect
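Steps: seed TRHR cells overnight; add fluo-8 no-wash Ca dye, RT 30 min–1.5 h; record 10 s baseline; pin-transfer compounds; monitor fluorescence 1 cycle/s for the agonist window. Calcium increases flag candidate agonists.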
D1 antagonist: human D1 dopamine receptor antagonism. P21728. HEK293 TREx D1 cells, calcium flux, dopamine EC80; stronger effect = lower value. activity change, negative = inhibition, % at 10 µM. actives 3.2% (n = 360,000). AID 504652; in the data active = activity change below about -30%; also: % is scaled to controls: 0 for no effect and ±100 for the full control effect
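Inducible Hek293 Trex D1 cells (tetracycline, overnight, 30 C). Calcium dye 30–90 min RT. Antagonist mode: EC80 dopamine added after 180 s compound read.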
* marks the source's active call; other numbers are inactive results. An excerpt weighted towards active compounds, which were near 4.7% of everything screened. Rule as the data show it, unless noted: active = activation above about 30%; inactive = the rest.

SMILES | TRHR PAM | D1 PAM | D1 ag | TRHR ag | D1 antagonist
O=c1c2[nH]c3cccc(Cl)c3c2ncn1CC1CCCO1 (stereo unspecified) | -4 | -9 | 2 | -1 | -30*
COc1ccc(N2CCN(S(=O)(=O)c3c(C)[nH]c(=O)[nH]c3=O)CC2)cc1 | 4 | -5 | 2 | 0 | -1
COc1ccc(CNC(=O)c2cc3cccc4c3n2CC(C)S4)c(OC)c1 (stereo unspecified) | -7 | 1 | 9 | -1 | 5
CCOC(=O)c1ccc(NC(=O)Cn2cc3c(n2)CCC(C)C3)cc1 (stereo unspecified) | 2 | -3 | -2 | 0 | -30*
CCOc1ccc(-n2c(=O)c3c(C)c(C)sc3n(Cc3cc(=O)n4cc(Cl)ccc4n3)c2=O)cc1 | 9 | 1 | -1 | -1 | -42*
CCCCN1CC(O)=C(c2nc(-c3ccc(Cl)cc3)cs2)C1=N | 2 | -2 | 3 | 0 | 21
Oc1ccc(Nc2nc(-c3ccc(Cl)cc3)nc3ccccc23)cc1 | -2 | -5 | 4 | -1 | -34*
Cc1ccc(C(=O)N/C(=C\c2ccc(Cl)cc2)C(=O)NC2CCCCC2)cc1 | -7 | -1 | 2 | 0 | 2
CC(=O)c1ccccc1OCCOCCOCCOc1ccccc1C(C)=O | -6 | 1 | 1 | 0 | 31
CCc1ccc(N2CCN(CCNC(=O)Nc3ccc(OC)cc3)CC2)cc1 | 5 | 16 | 2 | 0 | 3
O=C(NNc1c(Cl)cccc1Cl)C1CCC1 | -3 | -7 | 1 | 0 | 6
COc1ccc(CC(=O)N2CCc3cc(OC)c(OC)cc3C2COc2ccc(F)cc2)cc1 (stereo unspecified) | 3 | 1 | 8 | 0 | 1
Cc1cc(C(C#N)c2ccc(Cl)cc2)c(Cl)cc1NC(=O)c1cc(I)cc(I)c1O (stereo unspecified) | -7 | -7 | 13 | 1 | -33*
CCn1ncc(CN2CCCC(C(=O)Nc3cccc(-c4cc5ccccc5[nH]4)c3)C2)c1C (stereo unspecified) | 4 | 3 | 91* | 1 | -51*
CSc1ccc(NC(=O)NCCCN2CCC(Cc3ccccc3)CC2)cc1 | 16 | 7 | 196* | 0 | -13
Cc1cccc(S(=O)(=O)N2CCN(S(=O)(=O)c3ccc4c(c3)OCCO4)CC2)c1 | 2 | 2 | 5 | 1 | -4
COc1ccc(CNC(=O)c2cc(-c3cccs3)nc3ccccc23)c(OC)c1 | 6 | -1 | 4 | -2 | -46*
Cc1ccc(F)c(NC(=O)Nc2ccc3snnc3c2)c1 | -2 | -3 | 13 | 2 | -27
CN(C)n1cccc1/C=C(\C#N)S(=O)(=O)c1cccc(Cl)c1 | -10 | -8 | 6 | 0 | -35*
COC(=O)c1ccc(NC(=O)Cn2nc(C)c3ccccc3c2=O)cc1 | 0 | 0 | 12 | 0 | -9
CC(=O)Nc1ccc2nc3c(=O)n(C)c(=O)n(C)c3nc2c1C | -16 | 0 | 0 | 1 | 2
CC/C(C)=N/Nc1ccc(S(=O)(=O)N2CCCC2)cc1[N+](=O)[O-] | -5 | -1 | 2 | 0 | -48*
O=C(c1cccs1)N1CCN(c2nc3ccccc3s2)CC1 | -4 | -3 | 6 | 1 | -37*
Cc1ccc2nc(NCc3ccccc3)c(C=NCc3ccccc3)c(=O)n2c1 | 0 | -2 | 23 | 1 | 3
CC(=O)OC1COC(N2CCc3ccccc32)C(OC(C)=O)C1OC(C)=O (stereo unspecified) | 36* | 1 | 1 | 0 | 8
SMILES | TRHR PAM | D1 PAM | D1 ag | TRHR ag | D1 antagonist
O=C(c1ccccc1)c1ccc(OCC(O)CNCc2cccc(Cl)c2)cc1 (stereo unspecified) | 7 | -2 | 43* | 3 | -5
O=C(Nc1ccc(N2CCN(C(=O)c3ccco3)CC2)cc1)c1ccccc1 | 4 | 2 | 1 | 0 | -56*
CCn1c(=O)cc(N2CCC3(CC2)OCCO3)[nH]c1=O | 11 | -6 | 4 | -2 | -60*
CC(C)S(=O)(=O)c1csc(NC(=O)Nc2cccc([N+](=O)[O-])c2)c1Cl | -9 | -9 | 20 | 0 | -33*
Cc1ccccc1Nc1nnc(-c2ccc(C)c(S(=O)(=O)N3CCCCC3)c2)c2ccccc12 | 5 | 0 | -2 | 0 | -15
Cc1c(/C=N/Nc2ccc(F)cc2)c(O)n(C)c(=O)c1C#N | 8 | -3 | 3 | 2 | -14
Cc1nc(N2CCCCC2)c(C#N)c(C)c1[N+](=O)[O-] | 1 | 1 | 0 | 0 | 1
CCOc1cc(/C=N/NC(=O)c2nn(C)cc2Br)ccc1OCc1ccccc1Cl | 2 | -2 | 3 | -1 | 7
Cc1cccc(C)c1OCC(=O)Nc1c(C)nn(C)c1C | -8 | -2 | 2 | 1 | 0
COc1ccccc1NS(=O)(=O)c1ccc(-c2cnc(C3CC3)o2)cc1 | 2 | -2 | 10 | 0 | -25
Cc1cc(C)c2c(=O)n(CC(=O)Nc3ccc(Br)c(C)c3)sc2n1 | 3 | -21 | 17 | 1 | -49*
Cc1ccc(-c2noc(CCC(=O)NC3CC3)n2)cc1 | -2 | -5 | 2 | 0 | 9
Cc1ccc(NC(=O)CN2C(=O)COc3ccc(S(=O)(=O)N4CCOCC4)cc32)c(Cl)c1 | 3 | -3 | 1 | -1 | 11
CCOC(=O)COc1ccc(S(=O)(=O)Nc2ccc(C)cc2)cc1 | 3 | -13 | 45* | 3 | -15
COc1ccccc1CNC(=O)C1CCCN(S(=O)(=O)c2cccs2)C1 (stereo unspecified) | 40* | 3 | -2 | 0 | 5
COc1ccc(NC(=O)Cn2ncc(Cl)c(Cl)c2=O)cc1S(=O)(=O)N1CCOCC1 | 0 | -12 | 0 | -2 | -40*
O=C(O)[C@H]1Cc2ccccc2CN1S(=O)(=O)c1ccc(F)cc1 | 3 | 3 | 0 | 1 | -4
CN1CCc2c(sc3nc(SCC(=O)NCc4ccco4)n(-c4ccccc4)c(=O)c23)C1 | -6 | -8 | 3 | 0 | -33*
Cc1ccc(Oc2ccc(S(=O)(=O)Nc3ccc(C(=O)O)cc3)cc2)cc1 | -5 | -4 | 2 | 0 | -42*
O=S1(=O)CCC(n2nccc2-c2ccccc2)C1 (stereo unspecified) | 2 | 4 | 2 | 1 | 14
CCC(Cc1ccccc1)NC(=O)C1CCN(S(=O)(=O)c2ccc3c(c2)CC(C)N3C(C)=O)CC1 (stereo unspecified) | -3 | -6 | 0 | 0 | 1
CCOC(=O)c1ccc(NC(=O)Nc2cc(C)on2)cc1 | 3 | -4 | 27 | -1 | -32*
N/C(=N\OC(=O)COc1ccc(Br)cc1)c1ccncc1 | 0 | -7 | 11 | 0 | -39*
O=C(Cn1cnc2ccccc2c1=O)c1ccc(Cl)cc1 | -7 | -3 | 2 | -1 | -42*
CN(CCc1nc2ccc(Cl)cc2[nH]1)Cc1nc(CC2CC2)no1 | 35* | 5 | 0 | -3 | 3
CCC1=Nc2cc(C(=O)NCCN3CCCC3)ccc2Sc2ccccc21 | 4 | -8 | 16 | 1 | -30*
